Screen size: about 5,500 compounds; about 2,000 (36%) were called active. Inconclusive results (about 18%) are left out. Some of the results follow. A number with no mark means an inactive call. Cut-off read from the data, not from the text of the source: active = normalized growth mostly below about 0.91 (no sharp cut-off); inconclusive = no clear call, values can overlap the other calls; inactive = mostly above about 0.92.
Assay: chemical genetic growth profiling, strain panel (AID 1159580);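 note: tested at 20 µM; growth read once vehicle control cultures reached saturation at 30 °C; 1 = growth at the plate median or of vehicle wells; lower values mean less growth of the strain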
Details: S. cerevisiae deletion strains, growth OD
[1] = locus YDL101C, strain DUN1, active compounds read low
[2] = locus YHR030C, strain SLT2, active compounds read low
[3] = locus YJL095W, strain BCK1, active compounds read low
[4] = locus YOR061W, strain CKA2, active compounds read low

CC12CC[C@@H](O)CC1=CC[C@@H]1C2CCC2(C)C(=O)CC[C@@H]12 (some centres undefined)
normalized growth (locus YAR019C, strain CDC15, active compounds read low): 1.01
normalized growth (locus YBL105C, strain PKC1, active compounds read low): 1.01
normalized growth (locus YBR135W, strain CKS1, active compounds read low): 1.02
normalized growth (locus YBR136W, strain MEC1, active compounds read low): 1.01
normalized growth (locus YBR160W, strain CDC28, active compounds read low): 1.02
normalized growth (locus YDL017W, strain CDC7, active compounds read low): 1.02
normalized growth (locus YDL028C, strain MPS1, active compounds read low): 1.02
normalized growth [1]: 1
normalized growth (locus YDL108W, strain KIN28, active compounds read low): 1.01
normalized growth (locus YDL132W, strain cdc53, active compounds read low): 1.02
normalized growth (locus YDL214C, strain PRR2, active compounds read low): 0.915
normalized growth (locus YDR052C, strain DBF4, active compounds read low): 1.01
normalized growth (locus YDR054C, strain cdc34, active compounds read low): 1.01
normalized growth (locus YDR226W, strain ADK1, active compounds read low): 1.01
normalized growth (locus YDR477W, strain SNF1, active compounds read low): 0.909
normalized growth (locus YER123W, strain YCK3, active compounds read low): 0.822
normalized growth (locus YER133W, strain GLC7, active compounds read low): 0.915
normalized growth (locus YFL009W, strain cdc4, active compounds read low): 1.02
normalized growth (locus YFL029C, strain CAK1, active compounds read low): 1.01
normalized growth (locus YFR003C, strain YPI1, active compounds read low): 1.01
normalized growth (locus YFR019W, strain FAB1, active compounds read low): 0.801
normalized growth (locus YFR028C, strain CDC14, active compounds read low): 1.01
normalized growth (locus YGR040W, strain KSS1, active compounds read low): 0.889
normalized growth (locus YGR052W, strain FMP48, active compounds read low): 0.924
normalized growth (locus YGR092W, strain DBF2, active compounds read low): 0.695
normalized growth [2]: 0.787 (active)
normalized growth (locus YHR079C, strain IRE1, active compounds read low): 0.96
normalized growth (locus YHR082C, strain KSP1, active compounds read low): 0.95
normalized growth (locus YHR205W, strain SCH9, active compounds read low): 0.852
normalized growth (locus YIL147C, strain SLN1, active compounds read low): 1.01
normalized growth [3]: 0.815
normalized growth (locus YJL128C, strain PBS2, active compounds read low): 0.973
normalized growth (locus YJL157C, strain FAR1, active compounds read low): 0.893
normalized growth (locus YJR016C, strain ILV3, active compounds read low): 1.02
normalized growth (locus YJR066W, strain TOR1 (second series), active compounds read low): 0.848
normalized growth (locus YJR066W, strain TOR1, active compounds read low): 0.901
normalized growth (locus YKL048C, strain ELM1, active compounds read low): 0.957
normalized growth (locus YKL067W, strain YNK1, active compounds read low): 0.924
normalized growth (locus YKL101W, strain HSL1, active compounds read low): 0.913
normalized growth (locus YKL193C, strain SDS22, active compounds read low): 1.01
normalized growth (locus YKL203C, strain TOR2, active compounds read low): 0.92
normalized growth (locus YLR113W, strain HOG1, active compounds read low): 0.996
normalized growth (locus YLR133W, strain CKI1, active compounds read low): 0.904
normalized growth (locus YLR403W, strain SFP1, active compounds read low): 0.801
normalized growth (locus YML070W, strain DAK1, active compounds read low): 0.903
normalized growth (locus YMR001C, strain CDC5, active compounds read low): 1
normalized growth (locus YMR205C, strain PFK2 (second series), active compounds read low): 0.916
normalized growth (locus YMR277W, strain FCP1, active compounds read low): 1.01
normalized growth (locus YNL006W, strain LST8, active compounds read low): 1.02
normalized growth (locus YNL020C, strain ARK1, active compounds read low): 0.908
normalized growth (locus YNL161W, strain CBK1, active compounds read low): 1.02
normalized growth (locus YNL183C, strain NPR1, active compounds read low): 0.95
normalized growth (locus YNL207W, strain RIO2, active compounds read low): 1.01
normalized growth (locus YNL222W, strain SSU72, active compounds read low): 1.02
normalized growth (locus YNL307C, strain MCK1 (second series), active compounds read low): 0.787
normalized growth (locus YOL078W, strain AVO1, active compounds read low): 1
normalized growth (locus YOL136C, strain PFK27, active compounds read low): 0.838
normalized growth [4]: 0.861
normalized growth (locus YOR119C, strain RIO1, active compounds read low): 0.938
normalized growth (locus YOR231W, strain MKK1, active compounds read low): 0.912
normalized growth (locus YOR329C, strain SCD5, active compounds read low): 1.02
normalized growth (locus YPL031C, strain PHO85, active compounds read low): 0.899
normalized growth (locus YPL153C, strain RAD53, active compounds read low): 0.921
normalized growth (locus YPL204W, strain HRR25, active compounds read low): 0.853
normalized growth (locus YPL209C, strain IPL1, active compounds read low): 1.02
normalized growth (locus YPL256C, strain CLN2, active compounds read low): 1.07
normalized growth (locus YPR025C, strain CCL1, active compounds read low): 1.02
normalized growth (locus YPR106W, strain ISR1, active compounds read low): 0.998
normalized growth (locus YPR111W, strain DBF20, active compounds read low): 1
normalized growth (strain NNK1, active compounds read low): 1
normalized growth (strain TSCII, active compounds read low): 1.01

CCC(CCC(C)C1CCC2C3CC=C4C[C@@H](OC(C)=O)CC[C@]4(C)C3CC[C@]12C)C(C)C (some centres undefined)
normalized growth (locus YBR021W, strain FUR4, active compounds read low): 0.996
normalized growth (locus YBR229C, strain ROT2, active compounds read low): 0.99
normalized growth (locus YCL029C, strain bik1, active compounds read low): 0.996
normalized growth (locus YDL035C, strain GPR1, active compounds read low): 1.04
normalized growth (locus YDL074C, strain BRE1, active compounds read low): 1.07
normalized growth [1]: 0.979
normalized growth (locus YDL134C, strain PPH21, active compounds read low): 1.01
normalized growth (locus YDL185W, strain tfp1, active compounds read low): 0.974
normalized growth (locus YDL192W, strain arf1, active compounds read low): 1
normalized growth (locus YDR101C, strain arx1, active compounds read low): 1.02
normalized growth (locus YDR162C, strain NBP2, active compounds read low): 1
normalized growth (locus YDR318W, strain mcm21, active compounds read low): 0.976
normalized growth (locus YDR388W, active compounds read low): 0.963
normalized growth (locus YDR502C, strain sam2, active compounds read low): 0.968
normalized growth (locus YEL061C, strain CIN8, active compounds read low): 1
normalized growth (locus YER110C, active compounds read low): 0.968
normalized growth (locus YER155C, strain BEM2, active compounds read low): 0.981
normalized growth (locus YER167W, strain BCK2, active compounds read low): 1.01
normalized growth (locus YGL078C, strain dbp3, active compounds read low): 0.964
normalized growth (locus YGL086W, strain mad1, active compounds read low): 0.992
normalized growth (locus YGL248W, strain PDE1, active compounds read low): 0.982
normalized growth (locus YGR078C, strain PAC10, active compounds read low): 0.989
normalized growth (locus YGR135W, strain pre9, active compounds read low): 0.945
normalized growth (locus YGR252W, strain gcn5, active compounds read low): 0.941
normalized growth [2]: 0.991
normalized growth (locus YHR079C, strain IRE1 (second series), active compounds read low): 0.977
normalized growth (locus YHR094C, strain hxt1, active compounds read low): 0.976
normalized growth (locus YHR129C, strain ARP1, active compounds read low): 0.998
normalized growth (locus YHR200W, strain rpn10, active compounds read low): 0.975
normalized growth (locus YIL066C, strain RNR3, active compounds read low): 1.02
normalized growth (locus YIL073C, strain SPO22, active compounds read low): 1.01
normalized growth (locus YIL125W, strain kgd1, active compounds read low): 0.987
normalized growth (locus YIR030C, strain dcg1, active compounds read low): 0.968
normalized growth [3]: 0.991
normalized growth (locus YJL134W, strain LCB3, active compounds read low): 0.991
normalized growth (locus YJL168C, strain set2, active compounds read low): 0.96
normalized growth (locus YJL187C, strain SWE1 (second series), active compounds read low): 0.979
normalized growth (locus YJR043C, strain POL32, active compounds read low): 1.05
normalized growth (locus YKL009W, strain mrt4, active compounds read low): 1.03
normalized growth (locus YKL068W, active compounds read low): 0.987
normalized growth (locus YKL085W, strain MDH1 (second series), active compounds read low): 0.989
normalized growth (locus YKL085W, strain MDH1, active compounds read low): 0.989
normalized growth (locus YKL190W, strain CNB1, active compounds read low): 1
normalized growth (locus YKR001C, strain vps1, active compounds read low): 0.995
normalized growth (locus YLR039C, strain RIC1, active compounds read low): 1.07
normalized growth (locus YLR058C, strain SHM2, active compounds read low): 1
normalized growth (locus YLR102C, strain apc9, active compounds read low): 0.978
normalized growth (locus YLR262C, strain YPT6, active compounds read low): 1.08
normalized growth (locus YLR268W, strain sec22, active compounds read low): 1.02
normalized growth (locus YLR330W, strain CHS5, active compounds read low): 0.993
normalized growth (locus YLR342W, strain FKS1 (second series), active compounds read low): 1.09
normalized growth (locus YLR371W, strain rom2, active compounds read low): 0.993
normalized growth (locus YLR418C, strain cdc73, active compounds read low): 0.959
normalized growth (locus YML016C, strain PPZ1, active compounds read low): 1.01
normalized growth (locus YML032C, strain rad52, active compounds read low): 1.01
normalized growth (locus YML124C, strain tub3, active compounds read low): 0.98
normalized growth (locus YMR078C, strain ctf18, active compounds read low): 0.962
normalized growth (locus YMR223W, strain ubp8, active compounds read low): 0.992
normalized growth (locus YMR307W, strain GAS1, active compounds read low): 1.06
normalized growth (locus YNL067W, strain RPL9B, active compounds read low): 0.974
normalized growth (locus YNL128W, strain TEP1, active compounds read low): 1.01
normalized growth (locus YNL233W, strain BNI4, active compounds read low): 0.98
normalized growth (locus YNL250W, strain rad50, active compounds read low): 0.947
normalized growth (locus YNL271C, strain bni1, active compounds read low): 0.957
normalized growth (locus YNL298W, strain CLA4, active compounds read low): 0.997
normalized growth (locus YNL307C, strain MCK1, active compounds read low): 0.975
normalized growth (locus YNR052C, strain pop2, active compounds read low): 0.961
normalized growth (locus YOL006C, strain TOP1, active compounds read low): 1.2
normalized growth (locus YOL012C, strain htz1): 1.41
normalized growth (locus YOL147C, strain pex11, active compounds read low): 0.989
normalized growth [4]: 1.01
normalized growth (locus YOR069W, strain VPS5, active compounds read low): 0.99
normalized growth (locus YOR136W, strain idh2, active compounds read low): 0.975
normalized growth (locus YOR144C, strain elg1, active compounds read low): 0.97
normalized growth (locus YOR184W, strain ser1, active compounds read low): 1.04
normalized growth (locus YOR316C, strain cot1, active compounds read low): 0.978
normalized growth (locus YPL055C, strain LGE1, active compounds read low): 1.03
normalized growth (locus YPL241C, strain CIN2, active compounds read low): 0.984
normalized growth (locus YPR119W, strain clb2, active compounds read low): 0.971
normalized growth (locus YPR141C, strain kar3, active compounds read low): 0.975
normalized growth (locus YPR163C, strain tif3, active compounds read low): 0.982
normalized growth (locus YPR167C, strain met16, active compounds read low): 0.967
normalized growth (strain wtn01, active compounds read low): 1.01
